The record followed here is PubChem BioAssay (NCI).

Compounds without any hit were thinned out: in the full panel of roughly 83,000, 20% have a hit.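 Growth was measured after 48 h exposure to one concentration of compound in 96-well plates. Values under 10 count as active.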 Values without a mark were called inactive. Active and inactive are the calls of the source.

Some test systems named below: HCT-15 colon; HT29 colon; SNB-75 CNS; SNB-19 CNS; U251 CNS; PC-3 prostate; SK-MEL-5 melanoma; UACC-62 melanoma; LOX IMVI melanoma; SK-MEL-28 melanoma; SK-MEL-2 melanoma; EKVX NSCLC; SN12C renal; UO-31 renal; TK-10 renal; ACHN renal; A498 renal; CCRF-CEM leukemia; MOLT-4 leukemia; SR leukemia.
Common to all, as to experiment: NCI-60 one-dose screen, 48 h (100 = growth as untreated, 0 = no growth, -100 = all killed)
Details in all cases: 10 µM unless noted

In the case of `COc1ccc2c(c1)Oc1nc(N)c(C#N)c(N)c1C2Sc1ccc(SC)cc1` (stereo not given), the growth is -10.9% (active) with HCT-15 colon; 17.2% in the assay with HT29 colon; 34.2% in the assay with SNB-75 CNS; 58.2% in the assay with SNB-19 CNS; 13.9% in the assay on U251 CNS; 35.9% with PC-3 prostate. The growth in the assay with SK-MEL-5 melanoma is 40.8%; in the assay on UACC-62 melanoma, 50.7%; in the assay on LOX IMVI melanoma, -39.2% (active); with SK-MEL-28 melanoma, 32.7%; with SK-MEL-2 melanoma, -25.6% (active); in the assay on EKVX NSCLC, 32.6%. The growth is 21.7% in the assay on SN12C renal; 5.13% (active) with UO-31 renal; -16.4% (active) in the assay with TK-10 renal; -66.3% (active) in the assay on ACHN renal; 95.4% in the assay with A498 renal; -2.59% (active) with CCRF-CEM leukemia. For the same compound, the growth is 0.548% (active) in the assay on MOLT-4 leukemia and -17.5% (active) in the assay on SR leukemia.
As to `N#Cc1c(-c2ccc(F)cc2)nc(N=Nc2c(O)[nH]c3ccc(Cl)cc23)nc1N1CCOCC1`, the growth was 71.7% in the assay with HCT-15 colon; 37.9% in the assay on HT29 colon; -6.94% (active) with SNB-75 CNS; 39.8% in the assay with SNB-19 CNS; 15.8% in the assay with U251 CNS; 61% in the assay with PC-3 prostate. The growth is 29.6% in the assay on SK-MEL-5 melanoma; 35.1% in the assay on UACC-62 melanoma; 24.5% in the assay with LOX IMVI melanoma; 46.8% with SK-MEL-28 melanoma; 64% in the assay with SK-MEL-2 melanoma; 72.5% in the assay on EKVX NSCLC. For the same compound, the growth in the assay with SN12C renal was -9.86% (active); with UO-31 renal, 6.44% (active); in the assay with TK-10 renal it was 11.6%; in the assay on ACHN renal, 14.6%; in the assay on A498 renal, 51.2%; with CCRF-CEM leukemia, 58.7%. In addition, the growth is 48.5% in the assay with MOLT-4 leukemia and 47% in the assay with SR leukemia.
For the compound `Cc1cccc2nc3c(n12)C(=O)C(=O)c1ccccc1-3`, the growth is 40.8% in the assay with HCT-15 colon; 78% with HT29 colon; 136% in the assay with SNB-75 CNS; 61.3% with SNB-19 CNS; 43% with U251 CNS; 40.2% in the assay with PC-3 prostate. Also, the growth in the assay with SK-MEL-5 melanoma is 30.2%; in the assay on UACC-62 melanoma it was -57.4% (active); with LOX IMVI melanoma it was 6.44% (active); in the assay on SK-MEL-28 melanoma it was 85.7%; in the assay on SK-MEL-2 melanoma, 81.2%; in the assay on EKVX NSCLC it was 64.1%. In addition, the growth was 37.1% with SN12C renal; 55.8% in the assay with UO-31 renal; 125% in the assay with TK-10 renal; 69.4% in the assay on ACHN renal; 81.3% in the assay with A498 renal; 91.9% in the assay on CCRF-CEM leukemia. Further, the values for the growth in the assay on MOLT-4 leukemia and with SR leukemia were 81.1% and 88.2%, respectively.
With `C=C1C(=O)O[C@H]2[C@H]1CC/C(COC(=O)/C=C/c1cccnc1)=C\CC[C@@]1(C)O[C@@H]21`, the growth with HCT-15 colon is 3.01% (active); in the assay on HT29 colon, 11.1%; in the assay on SNB-75 CNS, 72.2%; with SNB-19 CNS it was 75.2%; with U251 CNS, 57.7%; with PC-3 prostate, 57.5%. Besides, the growth in the assay with SK-MEL-5 melanoma is 68.2%; in the assay on UACC-62 melanoma it was 41.1%; in the assay on LOX IMVI melanoma, 30.7%; with SK-MEL-28 melanoma it was 43.7%; in the assay on SK-MEL-2 melanoma, 75.2%; in the assay on EKVX NSCLC, 43.4%. Also, the growth in the assay with SN12C renal is 16.8%; in the assay with UO-31 renal, 24.9%; with TK-10 renal, 25.1%; with ACHN renal it was -11.4% (active); in the assay with A498 renal, 92.4%; with CCRF-CEM leukemia, -7.32% (active). Also, the growth was 8.45% (active) with MOLT-4 leukemia and 6.38% (active) in the assay on SR leukemia.
Consider `C#Cc1cccc(Nc2ncnc3ccc(NC(=O)c4ccccc4)cc23)c1`, for which the growth with HCT-15 colon was 65.3%; with HT29 colon, 82.4%; in the assay with SNB-75 CNS, 67.2%; with SNB-19 CNS, 89.5%; in the assay with U251 CNS it was 85.4%; in the assay with PC-3 prostate, 75.8%. Besides, the growth with SK-MEL-5 melanoma is 95.5%; in the assay with UACC-62 melanoma, 95.2%; in the assay on LOX IMVI melanoma, 81.7%; in the assay with SK-MEL-28 melanoma, 93.9%; in the assay on SK-MEL-2 melanoma, 85.3%; in the assay on EKVX NSCLC, 52.3%. The growth is 76.6% in the assay on SN12C renal; 56% with UO-31 renal; 26.1% in the assay on TK-10 renal; 39.6% with ACHN renal; 65.4% in the assay on A498 renal; 89.7% with CCRF-CEM leukemia. In addition, the growth with MOLT-4 leukemia is 59.5%; in the assay on SR leukemia it was 61.8%.
`COc1ccc(Nc2nc(SCC(C)C)nc(-c3ccc(F)cc3)c2C#N)cc1`: the growth in the assay on HCT-15 colon is 46%; in the assay with HT29 colon, 24.3%; in the assay with SNB-75 CNS, 70.6%; with SNB-19 CNS, 50.3%; in the assay with U251 CNS, 56.7%; in the assay with PC-3 prostate it was 49.2%. In addition, the growth in the assay with SK-MEL-5 melanoma was 53.6%; with UACC-62 melanoma, 40.6%; in the assay on LOX IMVI melanoma, 57.8%; in the assay with SK-MEL-28 melanoma, 72.2%; in the assay on SK-MEL-2 melanoma, 72.4%; with EKVX NSCLC, 69.4%. The growth in the assay on SN12C renal was 85.9%; in the assay on UO-31 renal, 68.9%; in the assay with TK-10 renal it was 92.1%; in the assay with ACHN renal it was 72%; with A498 renal, 30.7%; with CCRF-CEM leukemia, 33.3%. The growth in the assay on MOLT-4 leukemia is 57.2%; with SR leukemia it was 20.1%.
With `COc1ccc2[nH]c3nc4cnccc4cc3c2c1`, the growth in the assay on HCT-15 colon is 97.9%; with HT29 colon, 99.7%; in the assay with SNB-75 CNS, 97.5%; in the assay with SNB-19 CNS it was 105%; with U251 CNS, 98.9%; in the assay with PC-3 prostate it was 104%. In addition, the growth in the assay with SK-MEL-5 melanoma is 108%; with UACC-62 melanoma, 117%; with LOX IMVI melanoma, 105%; with SK-MEL-28 melanoma it was 114%; with SK-MEL-2 melanoma, 110%; in the assay with EKVX NSCLC, 72.2%. For the same compound, the growth was 101% in the assay with SN12C renal; 71.2% with UO-31 renal; 111% in the assay with TK-10 renal; 98.3% in the assay with ACHN renal; 114% in the assay on A498 renal; 98.1% in the assay on CCRF-CEM leukemia. Besides, the growth with MOLT-4 leukemia was 102%; in the assay on SR leukemia, 103%.
For `COc1cc(F)c(-c2nc3c(C)cccc3n2Cc2c(F)cccc2F)c(F)c1`, the growth is 81.9% in the assay on HCT-15 colon; 70.1% in the assay with HT29 colon; 71.5% with SNB-75 CNS; 91.6% with SNB-19 CNS; 83.6% in the assay with U251 CNS; 64.2% in the assay with PC-3 prostate. Besides, the growth was 85.6% with SK-MEL-5 melanoma; 64.5% with UACC-62 melanoma; 87.8% with LOX IMVI melanoma; 98.7% in the assay with SK-MEL-28 melanoma; 93.6% in the assay on SK-MEL-2 melanoma; 87.9% with EKVX NSCLC. Moreover, the growth is 92.1% in the assay with SN12C renal; 72.2% in the assay on UO-31 renal; 90.5% with TK-10 renal; 101% in the assay with ACHN renal; 87% in the assay on A498 renal; 98.6% with CCRF-CEM leukemia. Besides, the growth is 60.6% in the assay on MOLT-4 leukemia and 88.3% with SR leukemia.
